In the supplement of paper PMC12632987:

B1: usp_38_diff_out_18_14_283 (protein)
chain: SEELSKALKSNLESLKEDVKKDTERVLRLLEKRKDDPEQVKRIKERAERNLEGVITYAEEVLKEAEKEGDEEVKKAAKELIEEAKKAREKIEEKVKEVLA
B2: usp_38_diff_out_18_14_309 (protein)
chain: SAELAEAKKKNLEQLTTDVKEDTERVIRLLRKRRDDPEAVKRLYERAQRNLAGVRKYAEEVKKEAEKAGDKETVAAAEKLLKEVAEAEKRIEEEYARVMA
B3: usp_38_diff_out_18_14_304 (protein)
chain: SEELAAALKSNLESLTKEVKEDTERVIKLLKKRKDDPEEVKRIYERAERNLAGVEAYAKEVKAEAEKAGDAETVAAAEALLKEVKEAREKVKKAYEEVMA
B4: usp_38_diff_out_18_14_284 (protein)
chain: SAELAAAEKAALEILKTDVKKDTERVIRLLKKAKDDPERVKRIYERAKRNLEGVETYAKEVLERAKKAGDKETKAAAEELLKEIEEAKKKIEEAYKEVMA
B5: usp_38_diff_out_18_14_293 (protein)
chain: DAELSAAERSALATLRTDVAADTARTIALLKRVKDDPERVDRVVERARRNLAGVRAFAEEVLREAEERGDEETVAAARELLAAIDAAEAAVAAAAAAVRA
B6: usp_38_diff_out_18_14_285 (protein)
chain: SAELAAAEKSALEILKKDVKEFTKRVIRLLKKSKDDPERVKRIYDRAKRDLAGVEKYAQEVLKRAEKAGDKETKAAAKELLKEIEKAKEEIEKEYKEVMA
B7: usp_38_diff_out_18_14_303 (protein)
chain: GEELAKAELENLKQLKADVKAYTERVIRLLEAARDDPERVKRIYERAQRDLAGVETYAKEVKKEAEKRGDKELVKAAEELLKEVAAARERVEAAYRAVMA
B8: usp_38_diff_out_18_14_289 (protein)
chain: AEELSAAERAALELLLEEVRRDTERTIRLLRRVRDDPERVERIVERAERNLAGVRAYAEDVRARARAAGDEETVAAADRLLAEVEAARARIEEERRRVLA
B9: usp_38_diff_out_18_14_295 (protein)
chain: SEELSKAEISVLETLTKEVEADTDRTIALLEKVADDPERVKRIVERANRNLAGVRAYAEEVKERAEERGDEETVKKAEELLKKIDEAEARIAAAEAAVRA
B10: usp_38_diff_out_18_14_291 (protein)
chain: SEELSEAEKSALELLKEEVKKDTERTIKLLEKVKDDPERVERIVERANRNLEGVRAYAEAVKKEAEARGDEETVKAAEELLKTIEEARERIEKAYKEVKA
B11: usp_38_diff_out_18_14_308 (protein)
chain: AEELAAAKKSNLESLKEEVKKYTERVIELLKKAKDDPERVKRIYERAQRDLEGVRTYAEEVLKEAEAAGDEETKAAAKELLKEIDEAKKKVEKAYKEVMA
B12: usp_38_diff_out_18_14_300 (protein)
chain: SAELAEALKSNLEILKEDVKRYTERVIRLLRKNKDDPERVKRIYERAKRDLEGVRKFAEEVLKLAKEEGDEETAKAAEELLKTIEEEEKRIEEEYKRVMA
B13: usp_38_diff_out_18_14_286 (protein)
chain: SAELAAAEKSALEILKKDVKEDTKRVIRLLEKAKDDPELVERIYERAKRDLAGVRAYAEEVLKRAEEAGDEETKAAAKELLKEIDKAKKEIDAAYKKVMA
B14: usp_38_diff_out_18_14_288 (protein)
chain: SEELSEAEISALKLLREDVERDTERTIRLLERARDDPERVRRIVERRERNLAGVRAYAEEVKKEAEERGDEETVKAAEELLRAIEEARARVAAARERVLA
B15: usp_38_diff_out_18_14_279 (protein)
chain: SEELNEALLSNLESLKEDVERDTERVLRLLEANRDDPERVKRIVERAERNLAGVIEFAKEVLKEAEKAGNEELLKAAKELIKRAKEALERIRRKAEEVLA
B16: usp_38_diff_out_18_14_296 (protein)
chain: SSELSEAERSVLELLKEEVKKDTERTIKLLEKVKDDPERVKRIVERAERNLAGVRAFAEEVKERAEKEGDEETVKAAEELLAEIDAARERIAAAREKVLA
B17: usp_38_diff_out_18_14_277 (protein)
chain: SEELKEALKSNLESLKKDVEEDTKRVIELLDKRKDDPEEVKRIYERAKRNLAGVKEYAKEVLEEAEKAGDEETKKAAEELIKKAEEAEKKIEEKVKEVLA
B18: usp_38_diff_out_18_14_294 (protein)
chain: SSELSEAEVSALELLKKEVREDTERTIRLLEKVKDDPERVKRIVERRQRNLAGVRAYAEEVRRRAEELGDEETVAAANELLAEIDKAEKEVEEAVKRVEA
B19: usp_38_diff_out_18_14_276 (protein)
chain: SSELSEALKSNLESLKKDVKEDTERVLRLLDKRKDDPEQVKRIVERAERDLAGVREYAKEVLREAEERGDEETKKAAEELLKEADAALAKVKAKAKEVLA
B20: usp_38_diff_out_18_14_299 (protein)
chain: SAELAEAKAANLKLLKTDVKEDTERVIKLLKKNKNDPERVKRIYDRAKRNLAGVRTYAEEVLEEAKAAGDAATAAAAQELLKTIDEEEKKIEEEYKKVMA
B21: usp_38_diff_out_18_14_306 (protein)
chain: SEELAEAERSNLESLKKDVKEYTERVIKLLEKAKDDPERVKRIYERAKRNLAGVEEYAKEVLKRAKEAGDEETVKAAEELLKTIEEARKKVEEAYEKVMK
B22: usp_38_diff_out_18_14_287 (protein)
chain: SEEEAEALKSALEILRGDVDAYTERVIRLLEQAAGDPERVRRIHERARRNLAGVRAYAEEVLKRAEEAGDEETKKAAEELLRRVAEAEARIAARYAEVTA
B23: usp_38_diff_out_18_14_282 (protein)
chain: MEELSEALKSNLESLKKDVEEDTKRVIELLEKNKDDPERVKRIYERAERNLEGVLTYAEEVLELAEKLGDEEVKKAAEELKKEAEKAREEIKKKVEKVLA
B24: usp_38_diff_out_18_14_290 (protein)
chain: SEELSKAEISALELLKKEVKENTERTIKLLEKVKDDPELVKRVMERAERNLAGVRAYAEDVKERAKERGDEETVKAAEELLKEIEEARKKLKEEYKKVMA
B25: usp_38_diff_out_18_14_302 (protein)
chain: AAELAAAKKSNLESLKKDVEEDTKRVIELLEKAKDDPERVKRIYENAKRNLAGVRKYAEEVKKEAEEAGDKETVAAAEELLKTIEEAEKKVEEAYKKVMA
B26: usp_38_diff_out_18_14_301 (protein)
chain: SEELAEALRSNLELLKEDVKEDTERVIRLLKKNKNDPERVKDIYERAKRNLAGVREYAEEVLEEAEEAGDEETAEAARELLETIEEERKKIEEEYKKVMA
B27: usp_38_diff_out_18_14_307 (protein)
chain: GEELAAAQLSNLNSLKTDVEKDTERVIKLLKKAKDDPERVKRIYERAKRNLAGVRTYATEVKEEAEKAGNAELVAAANDLLATIDDAEKKIEEEYKKVMA
B28: usp_38_diff_out_18_14_297 (protein)
chain: SEELSEAEISNLELLKKEVEEDTERTIELLEKVKDDPERVKRIVERALRNLAGVEAYAKDVKERAEKEGNEKTVAAANELLATIEEARKRIEEKYKKVME
B29: usp_38_diff_out_18_14_275 (protein)
chain: SSELSEALQSNLESLKKDVKEDTERVLRLLEKRKDDPEQVKRIEERARRNLEGVIKFAEEVLKLAKELGDKETQKAAEELIKLAKEARKRVEEKVKEVLA
B30: usp_38_diff_out_18_14_292 (protein)
chain: SEELSEAEKSVLETLKKDVREDTERTIRLLEKVKDDPERVKRVVERARRNLAGVRAYAEEVKERAEKRGDEETVKAAEELLKEVEKAEERIEKAEEEVLK
B31: usp_38_diff_out_18_14_281 (protein)
chain: SEELSKALLSNLESLKKDVEEDTERVLRLLEKNKDDPERVKRIVERAERDLAGVIEYAKEVLELAKKNGDEETLKAAKELIKKAEEARKRIEEKAKKVLA
B32: usp_38_diff_out_18_14_280 (protein)
chain: SEELSEALLSNLKSLKKDVEEYTKRVLRLLEKNKDDPERVKRIKERAERNLAGVKKYAEEVLKEAEEEGDEETLKAAKELKETAEKALAEIEKKVKEVLA

Target: T1, USP38, Q8NB14
T1 chain: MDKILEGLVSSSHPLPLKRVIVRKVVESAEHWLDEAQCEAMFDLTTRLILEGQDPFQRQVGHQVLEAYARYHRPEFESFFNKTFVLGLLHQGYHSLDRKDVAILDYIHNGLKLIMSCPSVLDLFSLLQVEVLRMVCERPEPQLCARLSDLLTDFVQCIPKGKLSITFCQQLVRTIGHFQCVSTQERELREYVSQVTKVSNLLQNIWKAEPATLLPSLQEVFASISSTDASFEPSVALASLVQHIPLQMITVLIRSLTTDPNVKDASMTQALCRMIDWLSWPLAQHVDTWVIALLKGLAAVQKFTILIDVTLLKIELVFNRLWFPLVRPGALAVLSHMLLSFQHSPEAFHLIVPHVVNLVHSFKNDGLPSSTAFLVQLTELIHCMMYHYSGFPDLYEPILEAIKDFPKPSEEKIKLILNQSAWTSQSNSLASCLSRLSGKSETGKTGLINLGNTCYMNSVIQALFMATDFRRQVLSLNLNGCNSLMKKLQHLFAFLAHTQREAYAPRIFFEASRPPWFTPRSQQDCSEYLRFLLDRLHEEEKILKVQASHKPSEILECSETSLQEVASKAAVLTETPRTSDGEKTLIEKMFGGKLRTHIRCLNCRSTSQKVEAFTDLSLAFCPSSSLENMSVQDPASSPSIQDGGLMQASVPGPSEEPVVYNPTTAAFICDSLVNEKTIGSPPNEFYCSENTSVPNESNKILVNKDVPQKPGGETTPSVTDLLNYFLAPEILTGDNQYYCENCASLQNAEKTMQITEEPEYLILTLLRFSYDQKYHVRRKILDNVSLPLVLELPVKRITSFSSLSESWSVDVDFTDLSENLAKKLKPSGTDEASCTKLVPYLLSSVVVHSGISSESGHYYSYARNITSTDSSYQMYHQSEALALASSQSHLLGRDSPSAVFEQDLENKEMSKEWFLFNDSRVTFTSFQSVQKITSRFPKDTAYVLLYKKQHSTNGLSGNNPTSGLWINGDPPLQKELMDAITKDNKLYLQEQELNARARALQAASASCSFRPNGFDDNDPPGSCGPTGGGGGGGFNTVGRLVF
Assay: median log2 fold change of GCK-ALFA target abundance (FLAG IP / Myc IP barcode read proportion) (log2 ratio); each designed protein is fused to an ALFA-tag nanobody in HEK293 cells to bring the named protein to FLAG-tagged glucokinase (GCK); Myc marks an untargeted standard; higher = target protein stabilised (more abundant)
Conditions: target protein: 3xFLAG-MCP-GCK-ALFA reporter; HEK293 landing pad (RPLP)
In short: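 The readout is target abundance, the per-binder median log2 ratio of FLAG to Myc barcode read proportions. It came from HEK293 landing-pad cells carrying a recombined ALFA-nanobody-fused binder library, induced with 2 μg mL^−1 doxycycline and transfected with a plasmid for a FLAG-tagged target and a Myc-tagged standard. After 48 h, lysates were immunoprecipitated with anti-FLAG and anti-Myc, and circular RNA barcodes were reverse transcribed, amplified and sequenced. Each barcode needed a proportion of at least 10^−7 in both replicates and each binder at least 3 barcodes per replicate, a pseudocount of 10^−6 was added, and the replicates were pooled.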

Row | Binder | median log2 fold change
1 | B1 | -0.104
2 | B2 | -0.138
3 | B3 | 0.296
4 | B4 | 0.0553
5 | B5 | -0.59
6 | B6 | -0.615
7 | B7 | -0.327
8 | B8 | -0.0195
9 | B9 | 0.017
10 | B10 | -0.0115
11 | B11 | -0.392
12 | B12 | -0.852
13 | B13 | 0.128
14 | B14 | -0.282
15 | B15 | -0.00242
16 | B16 | -0.447

Row | Binder | median log2 fold change
17 | B17 | 0.312
18 | B18 | 0.136
19 | B19 | 0.242
20 | B20 | -0.444
21 | B21 | -0.549
22 | B22 | -0.622
23 | B23 | 0.237
24 | B24 | 0.00299
25 | B25 | 0.326
26 | B26 | -0.149
27 | B27 | -0.0463
28 | B28 | 0.335
29 | B29 | -0.129
30 | B30 | 0.0826
31 | B31 | 0.189
32 | B32 | -0.87
